This passage reports outcome and AC50 results from PubChem BioAssay (EPA / NIEHS).

“And” between values parts separate entries of the source, which are not always exact repeats. Identical values can stand only once. Results filed as inconclusive are left out. More than one record can exist for a structure, and the calls need not agree. The source made the active and inactive calls. Rule for the calls: active = hit-call score of the fitted dose curve at least 0.9, where 1 is the maximum; inconclusive = response in the unintended direction; inactive = score below 0.9.

The target of assay [1] is Cellular tumor antigen p53 (Homo sapiens) (UniProt P04637). The assay can be described thus: TOX21_p53_BLA_p2_ratio: Tox21 HCT-116 p53 Agonism Beta-lactamase Assay, Ratio, Phase 2 (AID 2283592). A digest of the protocol:
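In this cell-based reporter format, HCT116 cells were dosed with chemicals delivered from DMSO by 217-fold dilution and incubated 16 h at 37C. Emission at 460 and 530 nm after 2 h CCF4-AM loading provided the ratio, fitted upward versus DMSO.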

Assay [2] in a line: TOX21_p53_BLA_p3_viability: Viability Assessment in the Tox21 HCT-116 p53 Agonism Beta-lactamase Assay, Phase 3 (AID 2283593).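 Note: cells exposed to compound for 16 h before reading.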 A digest of the protocol:
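HCT-116 cells (4000/well) rested 5 h at 37C, then got DMSO compounds by pin tool (217-fold dilution) for 16 h at 37C, 5% CO2. After the bla read, CellTiter-Glo was added and luminescence read at 30 min, room temperature.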

Assay [3] has as its target Cellular tumor antigen p53 (Homo sapiens) (UniProt P04637). The assay can be described thus: TOX21_p53_BLA_p3_ratio: Tox21 HCT-116 p53 Agonism Beta-lactamase Assay, Ratio, Phase 3 (AID 2283596). The gist of the method: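 HCT116 p53-bla cells (4000/well) given compound in DMSO (217-fold dilution) after 5 h, incubated 16 h at 37C. CCF4-AM substrate 2 h at room temperature; 460/530 nm emission ratio, gain fitted against DMSO.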

Assay [4] in a line: TOX21_p53_BLA_p5_viability: Viability Assessment in the Tox21 HCT-116 p53 Agonism Beta-lactamase Assay, Phase 5 (AID 2283600). A digest of the protocol: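 Compounds, pinned from DMSO at 217-fold dilution, were left on the cells for 16 h. The viability endpoint was ATP content measured by CellTiter-Glo luminescence, where falling signal reflects cytotoxicity.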
Assay [5] can be described thus: Tanguay_ZF_120hpf_MORT_legacy: (Legacy) Oregon State University Tanguay Lab 120 Hour Post-fertilization zebrafish Assay for Mortality (AID 2283633).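 For AC50: fitted as increase in binary mortality versus DMSO negative control.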 The gist of the method: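 Brightfield scoring of embryo death (binary) at 24 and 120 hpf; static exposure 6–120 hpf, 28C, sealed and foil-covered. Pronase-dechorionated 5D wild-type larvae, single embryo per well. DMSO 0.64% v/v; trimethyltin chloride 5uM positive control.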

Assay [6] can be described thus: Tanguay_ZF_120hpf_YSE_legacy: (Legacy) Oregon State University Tanguay Lab 120 Hour Post-fertilization zebrafish Assay for Yolk Sac Edema (AID 2283634). The gist of the method: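 Binary brightfield scoring of yolk sac edema at 120 hpf; DMSO baseline, gain-of-signal fitting. Dechorionated 5D larvae, one per well, static exposure 6–120 hpf, 28C, 0.64% DMSO. Dead embryos not scored.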

The nature of assay [7]: Tanguay_ZF_120hpf_AXIS_legacy: (Legacy) Oregon State University Tanguay Lab 120 Hour Post-fertilization zebrafish Assay for Body Axis Malformation (AID 2283635).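 For AC50: potency for an increased fraction of larvae scored with body axis malformation.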 A digest of the protocol: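 Embryos: 5D wild-type, pronase-dechorionated 4 hpf; static exposure 6–120 hpf, 28C, sealed, dark, 1 embryo/well, 0.64% DMSO. 120 hpf axis malformation scored present/absent; dead embryos excluded. Analysed as gain of signal vs DMSO.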

Assay [8] can be described thus: TOX21_p53_BLA_p4_viability: Viability Assessment in the Tox21 HCT-116 p53 Agonism Beta-lactamase Assay, Phase 4 (AID 2283597).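 Note: hits lower the luminescence signal meaning cytotoxicity.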 A digest of the protocol:
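We seeded HCT116 p53 reporter cells at 4000/well and waited 5 h. We then added compounds in DMSO at a 217-fold dilution and incubated for 16 h. Viability was read as CellTiter-Glo luminescence after 30 min at RT.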

In assay [9] the target is Cellular tumor antigen p53 (Homo sapiens) (UniProt P04637). In words: TOX21_p53_BLA_p5_ratio: Tox21 HCT-116 p53 Agonism Beta-lactamase Assay, Ratio, Phase 5 (AID 2283599). The gist of the method: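 HCT-116 cells carrying a p53-inducible beta-lactamase reporter were seeded at 4000 cells/well and dosed after 5 h with compound in DMSO (217-fold dilution). After 16 h at 37C, CCF4-AM substrate was added for 2 h, and the 460/530 nm emission ratio was scored as gain-of-signal versus DMSO.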
Sequence of Cellular tumor antigen p53 (Homo sapiens) (P04637 whole entry, looked up): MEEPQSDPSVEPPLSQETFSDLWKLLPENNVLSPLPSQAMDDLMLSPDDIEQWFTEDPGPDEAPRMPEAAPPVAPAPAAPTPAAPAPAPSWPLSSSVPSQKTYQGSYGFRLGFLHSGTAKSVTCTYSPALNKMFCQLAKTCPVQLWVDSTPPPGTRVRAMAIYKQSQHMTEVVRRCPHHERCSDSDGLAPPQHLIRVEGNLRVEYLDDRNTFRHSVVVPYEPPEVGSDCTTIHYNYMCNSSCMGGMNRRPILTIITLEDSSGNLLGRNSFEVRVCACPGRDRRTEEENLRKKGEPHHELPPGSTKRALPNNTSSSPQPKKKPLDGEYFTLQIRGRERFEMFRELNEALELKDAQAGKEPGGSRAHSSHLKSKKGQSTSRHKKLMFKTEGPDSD

For assay [10] the target is unchanged. The assay can be described thus: TOX21_p53_BLA_p4_ratio: Tox21 HCT-116 p53 Agonism Beta-lactamase Assay, Ratio, Phase 4 (AID 2283601). The gist of the method: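 HCT116 cells carrying an inducible beta-lactamase reporter were plated at 4000 cells/well, rested 5 h, then exposed to compounds in DMSO (217-fold dilution) for 16 h at 37C. CCF4-AM substrate was loaded 2 h at room temperature; 460/530 nm emission ratio scored gain-of-signal versus DMSO.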

For `COC(=O)c1ccccc1N`, the result in assay [1], in assay [2], in assay [3], in assay [4], in [5] and in [6] was inactive. In addition, the molecule was called inactive in assay [7].
For the molecule `CCCCC(CC)COC(=O)c1ccc(C(=O)OCC(CC)CCCC)c(C(=O)OCC(CC)CCCC)c1` (stereo not given), the result in [1], in [2], in [3], in assay [8], in assay [9] and in assay [5] was inactive. In addition, in assay [7], the call was inactive.
As for `CCCCCCCCn1sccc1=O`, the AC50 in [1] is 20.8 µM (active); in assay [2] it was 41.7 µM (active) and 72.5 µM (active); in assay [8] it was 15.4 µM (active); in [5], 2.96 µM (active). The outcome in assay [1], in assay [8], in assay [9], in assay [4] and in assay [7] was inactive.
Take `Brc1ccc(Oc2ccccc2)cc1`: the result in assay [1], in assay [2], in assay [3], in assay [9], in assay [4] and in [10] was inactive. Besides, the molecule was classed as inactive in assay [5] and in assay [7].
Consider `CN(C)c1ccccc1`, for which the result in assay [1], in [2], in assay [3], in assay [8], in assay [9] and in [4] was inactive. In addition, the result in assay [5], in [6] and in [7] was inactive.
With `Cc1cccc(N)c1N`, the result in [1], in [2], in assay [8], in assay [9], in [4] and in assay [5] was inactive. In addition, the AC50 in assay [8] was 26.8 µM (active); in [7], 27.8 µM (active).
On to `COP(=S)(OC)SCN1C(=O)c2ccccc2C1=O`, for which the outcome in assay [1], in [2], in assay [8], in [9], in assay [4] and in assay [10] was inactive. For the same molecule, the molecule was classed as inactive in assay [5], in assay [6] and in [7].
Regarding `C1=Cc2cccc3cccc1c23`, the result in [1], in assay [2], in [3], in [8], in [9] and in assay [4] was inactive. The outcome in assay [5] and in assay [7] was inactive.
For the molecule `CC(C)(C)C(O)(CCc1ccc(Cl)cc1)Cn1cncn1` (stereo not given), the result in assay [1], in [2], in [3], in assay [8], in assay [9] and in assay [4] was inactive. In addition, the outcome in assay [10], in assay [5], in assay [6] and in assay [7] was inactive.
On to `Nc1ccc(N=Nc2ccccc2)cc1`, for which the result in assay [1], in assay [2], in [3], in assay [8], in assay [9] and in assay [4] was inactive. Also, the outcome in assay [10], in [5], in [6] and in [7] was inactive.
For `Cc1cc(N=Nc2ccccc2C)ccc1N`, the AC50 in [1] was 73.1 µM (active); in assay [8], 46.1 µM (active); in assay [9], 73.3 µM (active) and 76.2 µM (active); in assay [10], 74.4 µM (active). Further, the outcome in assay [1], in [2], in [8], in assay [4], in assay [10] and in [5] was inactive. Further, the molecule was classed as inactive in [7].
As for `OCCCl`, the outcome in [1], in [2], in [3], in assay [5] and in assay [7] was inactive.
`Nc1ccc(Cl)cc1N`: the outcome in [1], in assay [2], in assay [8], in assay [9], in assay [4] and in assay [6] was inactive. In addition, the molecule was called inactive in assay [7]. For the same molecule, the values for the AC50 in assay [9] and in assay [5] were 74.7 µM (active) and 25.3 µM (active), respectively.
Take `Clc1ccc(C(c2ccc(Cl)cc2)C(Cl)(Cl)Cl)cc1`: the AC50 in assay [1] is 60.7 µM (active) and 31.1 µM (active); in [2], 77.1 µM (active) and 30.7 µM (active); in assay [8], 30.7 µM (active); in assay [9] it was 82.5 µM (active) and 43.3 µM (active); in assay [4], 68.3 µM (active) and 31.9 µM (active). Also, the outcome in assay [1], in assay [2], in [8], in [9], in [4] and in assay [10] was inactive. Also, the result in [5] and in [7] was inactive.
With `Clc1ccc(C(c2ccc(Cl)cc2)C(Cl)Cl)cc1`, the AC50 in [1] was 68 µM (active); in assay [2] it was 79.1 µM (active) and 50.6 µM (active); in assay [8], 63.4 µM (active) and 46.7 µM (active); in assay [9] it was 89.8 µM (active) and 85.4 µM (active); in assay [4] it was 81.2 µM (active) and 73.1 µM (active). Besides, the result in assay [1], in [5] and in assay [7] was inactive.
Turning to `Nc1ccc([N+](=O)[O-])cc1`, the outcome in assay [1], in [2], in assay [3], in assay [8], in assay [9] and in assay [4] was inactive. Further, the call in [5], in [6] and in [7] was inactive.
